From PubChem BioAssay
Rab9 promoter act: activates the Rab9 promoter | Huh7 Rab9 promoter-luciferase reporter, luminescence, 24 h | Potency, µM (highest dose often 9.22 µM), for inactives: at the highest dose activation, negative = inhibition, usual class: activators | 320,000 tested, 2.8% active | AID 485297; also: % of control where 0% means no effect; nearly all actives have a fitted effect of over 60% in size
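Cells were plated at 1500 per well in reduced-serum medium with 10% FBS and left 2 h. Compound in DMSO was then added for 24 h at 37 °C. Reporter signal was read by luminescence after 10 min with luciferase detection reagent.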
SMN2 splice up: enhancers of SMN2 splice variant expression | HEK293 SMN2-luciferase splicing reporter, luminescence, 30-36 h | 210,000 tested, 2.8% active | Potency, µM (series often up to 46.1 µM), without a hit: at the highest dose activity change, positive = activation, usual class: activators | AID 1458; also: % of control where 0% means no effect; nearly all actives have a fitted effect of over 55% in size
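qHTS luciferase splicing reporter: luminescence rises when SMN2 exon 7 is included in transfected HEK293 cells. Compound exposure lasted 30-36 h at 37C, with 4.5 mM final sodium butyrate as control, followed by a ONE-Glo read.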
NPC1 prom act: activators of NPC1 promoter; Huh7 NPC1 promoter luciferase reporter, 24 h; 320,000 tested, 2.4% active; Potency, µM (doses to about 9.22 µM), inactives show at the top dose activation, hits mostly activators; also: % of control where 0% means no effect; nearly all actives have a fitted effect of over 60% in size
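Compounds in DMSO were transferred onto Huh7 NPC1-luciferase reporter cells pre-incubated 2 h; after 24 h at 37 °C, Amplite reagent was dispensed and luminescence recorded 10 min later.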
ELG1 genotox: genotoxicity induction in ELG1-luciferase HEK293T cells; Potency, µM (doses to about 46 µM), inactives show top-dose activity change, positive = activation, usual class: activators; 330,000 tested, 1.3% active; AID 504466; HEK293T ELG1-luciferase reporter, luminescence, 16 h; also: % of control where 0% means no effect; nearly all actives have a fitted effect of over 60% in size
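Step 1: seed 2,000 HEK293T ELG1-luciferase cells per well. Step 2: add compound or DMSO, incubate 16 hr at 37 °C. Step 3: ONE-Glo, 30 min at room temperature, read luminescence.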
Luc counter: blocks Kinase-Glo luciferase, a counter-screen artifact. Kinase-Glo luciferase, ATP luminescence, 8 min. Potency, µM (series often up to 38.3 µM), for the others: at the highest dose activity change, negative = inhibition, actives largely listed as inhibitors. 200,000 tested, 0.28% active. AID 1379; also: % is scaled to controls: 0 for no effect and ±100 for the full control effect; nearly all actives have a fitted effect of over 60% in size
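Kinase-Glo luciferase light output from ATP and luciferin was measured with 10 uM ATP, within the enzyme's linear range. Buffer: 50 mM imidazole pH 7.2, 50 mM KCl, 7 mM MgCl2, 0.01% Tween 20, 0.05% BSA; luminescence read after 8 min at ambient temperature.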
FLuc modulator: inhibits or activates purified firefly luciferase, miR-21 counter-screen; purified FLuc, Km substrates, luminescence inhibition; P08659; 360,000 tested, 6.9% active; Potency, µM (top dose mostly 57.5 µM), for the others: at the highest dose activity change, negative = inhibition, actives largely listed as inhibitors; AID 588342;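 also: plate controls were vehicle for no effect and reference inhibitor for full effect; nearly all actives have a fitted effect of over 55% in size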
Target sequence (P08659 whole entry, looked up): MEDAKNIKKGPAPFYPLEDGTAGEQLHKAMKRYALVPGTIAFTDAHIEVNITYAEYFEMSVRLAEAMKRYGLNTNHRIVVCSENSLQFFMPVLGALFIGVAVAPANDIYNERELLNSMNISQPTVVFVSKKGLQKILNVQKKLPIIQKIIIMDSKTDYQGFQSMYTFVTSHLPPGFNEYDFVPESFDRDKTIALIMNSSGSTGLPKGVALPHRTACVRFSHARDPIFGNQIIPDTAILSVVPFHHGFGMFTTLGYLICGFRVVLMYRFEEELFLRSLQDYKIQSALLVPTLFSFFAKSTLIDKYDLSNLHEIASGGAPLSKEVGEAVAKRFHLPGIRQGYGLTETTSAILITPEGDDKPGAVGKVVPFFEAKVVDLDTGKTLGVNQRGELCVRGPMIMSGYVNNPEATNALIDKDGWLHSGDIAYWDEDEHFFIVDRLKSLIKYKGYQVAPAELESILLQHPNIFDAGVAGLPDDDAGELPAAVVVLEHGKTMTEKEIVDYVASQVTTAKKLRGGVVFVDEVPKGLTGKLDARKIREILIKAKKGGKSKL
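Purified P. pyralis luciferase, 10 nM final, with Km-level 10 uM D-luciferin and 10 uM ATP in 50 mM Tris acetate pH 7.5, 10 mM Mg acetate, 0.01% Tween-20, 0.05% BSA; 6-point qHTS titration about 60 µM downward; luminescence read.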
Numbers without * were called inactive; u = inconclusive; x = not tested or not shown; ! = not active in a repeat; [ ] = remark or other dose. Only some compounds are listed: those with a hit (about 7.5% of all), similar ones and a draw of the others. Calls follow the shape of the dose curve; as a rule, active = well fitted curve in the direction sought with a large enough effect; inconclusive = small, poorly fitted or top-dose-only effect, or another doubt; inactive = no such curve, though single readings can be large; an effect the other way counts as inactive or inconclusive. Potency is read from the fitted curve at half-maximal effect.

SMILES | Rab9 promoter act | SMN2 splice up | NPC1 prom act | ELG1 genotox | Luc counter | FLuc modulator
COc1ccc(Br)cc1/C=N/Nc1cccc(C(=O)O)c1 | 1.58µM* | 11.2µM* | 3.16µM* | u | -1.5% | 21.3µM*
Cc1cc(C)c(C(=O)CSc2nnc(C)s2)c(C)c1 | 0.0%[1.84 µM] | -14.0% | -4.1% | -5.3% | 1.4% | -1.4%
CC(=O)N1CCc2cc(S(=O)(=O)NCCC(=O)NCCc3ccc(Cl)cc3)ccc21 | -5.7% | x | -8.2% | -9.2% | x | 3.7%
CCc1cc(C(=O)NCc2ccccc2)no1 | x | 18.2% | x | x | x | -17.4%
CCOC(=O)c1cnc(N2CCN(c3cccc(C)c3C)CC2)c2ccccc12 | x | x | x | x | x | -1.6%
CCOC(=O)C(C)On1c(-c2ccc(Cl)cc2)nc2ccc([N+](=O)[O-])cc21 (stereo not drawn) | 18.5% | -3.7% | 28.6% | 12.3% | -0.8% | 15.1µM*
Cc1ccc(-c2nc3cc(NC(=O)c4cc5ccccc5o4)ccc3o2)cc1 | x | 9.4% | x | x | x | -10.3%
CCOc1ccc(C(=O)Nc2cccc(-c3nc4ccccc4[nH]3)c2C)cc1[N+](=O)[O-] | 1.6% | -9.8% | -3.1% | -1.5% | 3.1% | 9.53µM*
N[C@@H](Cc1cc(CP(=O)(O)O)cc(-c2ccccc2Cl)c1)C(=O)O | x | x | x | x | 1.0% | x
CC(C)C[C@@H](COc1ccccc1)N1CCN(Cc2ccccc2)CCC1=O | -3.4% | x | 0.5% | -8.0% | x | -1.1%
COc1ccc2c(c1)CCC/C2=N/OC(=O)c1ccccc1OC | 0.6% | -16.6% | -5.8% | -1.7% | -2.3% | 13.5µM*
Cc1cc(NC(=O)c2ccc3c(c2)OCO3)ccc1NC(=O)c1ccco1 | 12.3% | 17.1% | 11.5% | 2.7% | 11.2µM* | 21.3µM*
COc1ccc(CCNC(=O)c2cnc3sc(N4CCCC4)nn3c2=O)cc1OC | x | x | x | x | x | 4.8%
COc1cccc(NC(=O)c2oc3ccccc3c2NC(=O)c2ccc3c(c2)OCO3)c1 | 28.3% | 0.8% | 15.6% | -6.8% | -29.0% | 2.69µM*
Cc1ccc(C(=O)Nc2ccc(Nc3ccccc3)cc2)c(Cl)c1 | 6.8% | x | 1.9% | 0.2% | x | -15.8%
O=C(CC(C(=O)O)c1cccc(Br)c1)c1ccc(Cl)cc1 (stereo not drawn) | -1.1% | x | -0.6% | -0.9% | x | -1.1%
O=C1CCNc2ccc(-c3ccccc3)cc21 | 21.5% | u | u | u | -1.1% | 15.1µM*
CC/C(=N\Nc1ccccc1[N+](=O)[O-])c1ccc(O)cc1 | 0.1% | x | 5.7% | 10.0% | -5.6% | 26.9µM*
O=C(N/N=C/c1ccccc1OCC(=O)N1CCCC1)C(=O)Nc1ccccc1F | -4.2% | 12.1% | 1.2% | 11.1% | 8.91µM* | 9.53µM*
COc1ccc(CNc2ncc(-c3cccc([N+](=O)[O-])c3)n2C)c(OC)c1OC | -10.1% | x | -5.9% | -4.7% | x | 4.4%
C/C(=N\OC(=O)c1ccc(OC(C)C)cc1)c1ccc(C)c(C)c1 | 13.2% | -24.5% | 1.4% | 12.7% | -2.9% | 13.5µM*
Cc1ccccc1C(=O)Nc1cccc(-c2cn3cccnc3n2)c1 | x | x | x | x | x | -4.2%
O=C(O)c1ccccc1SCc1csc(-c2ccccc2)n1 | u | x | 24.5% | u | x | u
Cc1ccc2nc(NC(=O)c3ccc(Cn4cc(Cl)cn4)o3)sc2c1 | 14.1% | -31.9% | 10.2% | 0.7% | -1.2% | 7.57µM*
CCN(CC)C(=O)c1ccc(C(=O)Nc2ccc(F)cc2)cc1 | u | x | 17.3% | u | x | u
SMILES | Rab9 promoter act | SMN2 splice up | NPC1 prom act | ELG1 genotox | Luc counter | FLuc modulator
CC1(C)CC(=O)C=C(c2ccc(-c3ccccc3)cc2)C1 | u | x | 2.82µM* | u | x | u
O=C(N/N=C/c1ccc([N+](=O)[O-])o1)c1cc(-c2ccc(-c3ccccc3)cc2)nc2ccccc12 | u | 2.51µM* | u | u | 11.2µM* | 0.151µM*
O=C(OCc1c(Cl)cccc1Cl)c1ccncc1 | -2.8% | 11.7% | -2.1% | 1.6% | 0.0% | 2.2%
CS(=O)(=O)N1CCC2(CCCN(c3cccc(-c4ccccc4)c3)C2)CC1 | x | -9.1% | x | x | 0.3% | x
c1ccc(OCc2noc(CN3CCC(C4CCCCC4)C3)n2)cc1 (stereo not drawn) | -6.0% | x | -4.7% | -4.5% | -2.8% | -4.2%
CCCC(=O)Nc1nnc2n1CCS2 | x | x | x | x | x | -1.1%
CN(C)S(=O)(=O)c1cccc(C(=O)OCC(=O)Nc2ccc3c(c2)OCCO3)c1 | -2.7% | x | -3.5% | 4.1% | x | u
COc1ccccc1N1CCN(C(=O)c2cc(-c3ccc4c(c3)OCO4)on2)CC1 | -1.0% | 7.7% | 0.8% | -6.2% | -0.4% | u
CCc1c(-c2ccccc2)nc2nc(C)c(C)nn12 | 6.8% | -17.3% | 1.9% | 13.0% | -1.5% | u
O=C(NCCc1nc2ccccc2n1Cc1ccccc1F)c1ccc(F)cc1 | x | -6.5% | x | x | x | 5.5%
Cc1cc(C)c(C(=O)COC(=O)c2cccnc2Cl)c(C)c1 | -0.3% | -0.3% | -2.2% | -0.8% | 0.2% | 16.9µM*
O=C(NNC(=S)Nc1ccccc1Cl)c1ccccc1 | 1.58µM* | x | 2.51µM* | u | x | 13.5µM*
O=C(Nc1cccnc1)c1cc(-c2ccc(Br)cc2)nc2ccccc12 | 0.1% | x | -0.1% | 0.0% | x | 16.9µM*
COc1ccccc1C(=O)Nc1ccc(OCC(=O)N2CC(C)CC(C)C2)cc1 (stereo not drawn) | -3.3% | x | 1.2% | 1.5% | x | 10.7µM*
O=C(O)C1=C[C@H](c2ccc(F)cc2)C[C@H](OCCCCO)O1 | 0.4% | x | -24.5% | 1.9% | x | -3.0%
COc1cc(/C=N/n2cnnc2)ccc1OCc1ccc(C)cc1 | 12.5% | 20.8% | 4.6% | 23.1µM* | 1.3% | u
C[C@H]1CN([C@@H](C)CO)C(=O)Cc2cc(NS(=O)(=O)c3cn(C)cn3)ccc2O[C@@H]1CN(C)C(=O)Nc1ccc(F)cc1 | x | x | x | 2.4% | x | x
Fc1ccc(CSc2nc3ccccc3[nH]2)c2ccccc12 | 17.2% | -4.7% | 0.3% | 4.9% | -4.7% | 23.9µM*
COc1ccc(/C=C/C(=O)NC(=S)Nc2cc([N+](=O)[O-])ccc2O)cc1OC | 0.7% | 2.7% | -0.6% | 1.6% | -1.6% | 7.57µM*
